Bioassay records from PubChem.
The list is not random: actives were taken first. Their share in the collection is about 19%.
ELG1 DNA repair: blocks ELG1-dependent DNA repair in HEK293T cells. HEK293T ELG1-luciferase reporter, luminescence, 16 h; DNA damage induced by 5-fluorouridine. Potency, µM (doses to about 46.1 µM), for the others: top-dose activity change, negative = inhibition, hits mostly inhibitors. 330,000 compounds, 2.3% hits; further: potency means the concentration at half of the fitted maximal effect; nearly all actives have a fitted effect of over 55% in size
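Luminescence from the luciferase reporter, measured 30 min after ONE-Glo reagent at room temperature, was the read-out. Beforehand, 2,000 cells per well were exposed for 16 hr at 37 °C to 5-fluorouridine together with compound or vehicle.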
TDP1 cell noCPT: qHTS for Inhibitors of human tyrosyl-DNA phosphodiesterase 1 (TDP1): qHTS in cells in absence of CPT; DT40 Tdp1-/- hTDP1 cells, no CPT, ATP luminescence, 48 h; Potency, µM (top dose mostly 46.2 µM), without a hit: top-dose activity change, negative = growth inhibition, usual class: inhibitors; AID 686978, 2013; 420,000 compounds, 15% hits; further: potency means the concentration at half of the fitted maximal effect; nearly all actives have a fitted effect of over 55% in size
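Seeded 400 DT40-hTDP1 cells/well (vehicle DMSO, no 20 nM CPT); pinned compounds; ≥48 hr at 37 °C; CellTiter-Glo luminescence as viability measure.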
DT40 TDP1 CPT: DT40-hTDP1 cell growth loss with CPT; Potency, µM (titrated, usually from 46.2 µM), without a hit: at the top dose activity change, negative = growth inhibition, usual class: inhibitors; 420,000 compounds, 12% hits; AID 686979; chicken DT40 Tdp1-/-;hTDP1 cells + 20 nM CPT, ATP luminescence, 48 h; further: potency means the concentration at half of the fitted maximal effect; nearly all actives have a fitted effect of over 55% in size
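Chicken DT40 Tdp1-/- cells complemented with human TDP1, 400 cells/well, exposed to compounds plus 20 nM camptothecin for at least 48 h at 37 C; viability read as ATP content by CellTiter-Glo luminescence.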
HT1080 IDH1KD tx: kills HT-1080 cells with IDH1 knockdown; HT-1080 IDH1 knockdown viability, ATP luminescence, 48 h; Potency, µM (series often up to 46.1 µM), for the others: at the highest dose activity, negative = toxicity, actives largely listed as cytotoxic; 360,000 compounds, 2% hits; AID 686971;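 further: potency means the concentration at half of the fitted maximal effect; 0% = DMSO wells and -100% = cell-free medium wells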
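% activity derives from luminescence (CellTiter-Glo), normalised to DMSO and no-cell wells. HT-1080-IDH1KD cells, 750/well, had 48 h compound exposure at 37 °C.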
IL1B secr inh: inhibitors of inflammasome signaling (IL-1 beta secretion) | AID 743279 | activity change, % at 57.5 µM | THP-1 LPS/ATP IL-1B secretion, AlphaLISA, 16 h; active compounds read low | 360,000 compounds, 4.7% hits; in the data active means activity change below about -50%; inconclusive means mostly about -30% to -49%
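THP-1 cells pretreated 1 hr with compounds (up to 57.5 uM final), then stimulated with LPS (250 ng/mL final) plus ATP (1.25 mM final); secreted IL-1B measured by AlphaLISA after 16 hr, decreased signal indicating inhibition.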
HT1080NT lethal: kills 2HG-producing HT-1080-NT fibrosarcoma cells. HT-1080-NT fibrosarcoma viability, CellTiter-Glo ATP luminescence, 48 h. 360,000 compounds, 1.6% hits. AID 686970. Potency, µM (doses to about 46.1 µM), for inactives: at the top dose activity, negative = less viability, hits mostly cytotoxic;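 further: NT is the 2HG producing partner of a matched IDH1 knockdown line; potency means the concentration at half of the fitted maximal effect; 0% = DMSO-treated cells and -100% = media-only wells without cells; nearly all actives have a fitted effect of over 55% in size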
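Read-out is CellTiter-Glo luminescence after 10 minutes at room temperature, following 48 hours' compound treatment of HT-1080-NT cells (750 cells/well, RPMI, 5% FBS, 37 degrees C).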
Active calls of the source: *; u = inconclusive; x = no result shown; [ ] = dose if it differs, or a comment. Unless noted, the call rests on the fitted dose curve; in most records, active means well fitted curve in the direction sought with a large enough effect; inconclusive means small, poorly fitted or top-dose-only effect, or another doubt; inactive means no such curve, though single readings can be large; an effect the other way counts as inactive or inconclusive. Unless noted, on the % scale 0 is the no-effect control and ±100 the full control effect.

SMILES | ELG1 DNA repair | TDP1 cell noCPT | DT40 TDP1 CPT | HT1080 IDH1KD tx | IL1B secr inh | HT1080NT lethal
C#CC(=O)CCC1CCCN1C(=O)OC(C)(C)C (stereo not given) | 12% | u | 15µM* | 7% | -20 | 16%
CC[C@H](C)[C@H](NC(=O)c1ccc(Cl)cc1)C(=O)OCC(=O)c1c(N)n(C)c(=O)n(C)c1=O | u | u | u | -16% | 14 | -13%
CCOC(=O)c1c(C)oc2nc(C)nc(NCCCN3CCN(c4cc(C)ccc4C)CC3)c12 | x | -3% | u | x | x | x
CCC(Oc1ccccc1)C(=O)Nc1cc(-c2cccc(C)c2)nn1-c1ccccc1 (stereo not given) | x | -7% | -25% | x | x | x
CCOC(=O)/C(C#N)=C\c1c(OCC)n(CC)c2ccccc12 | u | 18µM* | u | -6% | -10 | -1%
Cc1nc(Br)c(Br)n1Cc1ccccc1 | x | 21µM* | u | u | 40 | -5%
COc1cc(CCC(=O)NCc2ccc3c(c2)OCO3)cc(OC)c1OC | -3% | -22% | 1% | 8% | 42 | 7%
CN(Cc1cn(C)nc1-c1ccccc1F)CC1CCN(Cc2ccccc2)CC1 | -5% | u | u | u | -4 | u
COc1cccc(/C=N/NC(=O)NC23CC4CC(CC(C4)C2)C3)c1O | x | u | -27% | 18µM* | -12 | u
CCN(CC)c1ccc2c(Cl)cc(=O)oc2c1 | -28% | -29% | 23µM* | -2% | -27 | 3%
COc1cc(NC(=O)CSc2nc3[nH]ncc3c(=O)n2-c2ccccc2)cc(OC)c1OC | x | 26µM* | u | -9% | u | 0%
Cc1cc(C)cc(NC(=O)Cn2c(C(F)(F)F)nc3ccccc32)c1 | x | -22% | -24% | x | x | x
O=C(CSCSCC(=O)Nc1ccc2c(c1)OCO2)Nc1ccc2c(c1)OCO2 | -18% | u | 15µM* | u | -7 | u
Cc1ccc(S(=O)(=O)N(C)C)cc1NC(=S)NC12CC3CC(CC(C3)C1)C2 | u | u | u | -24% | -20 | -21%
O=C(NCC(c1ccco1)N1CCc2ccccc2C1)C(=O)Nc1ccccc1F (stereo not given) | 3% | -82% | -55% | -4% | -5 | 6%
CCc1ccc(CN2CCC(N3CCC(C(=O)N4CCCC4)CC3)CC2)o1 | -1% | 11% | -6% | 4% | 8 | -12%
COc1cccc(COc2ccc3c(C)cc(=O)oc3c2)c1 | u | u | -14% | -20% | -29 | -15%
CN1CCC2(CC1)CCN(C(=O)c1cccc(F)c1)CC2 | x | -1% | 21% | x | x | x
Cn1c(SCc2cccc(F)c2)nnc1-c1ccncc1 | 17% | 2% | -13% | -2% | 6 | 28%
O=S(=O)(Cc1ccccc1)NCCc1cccc(Cl)c1 | -4% | 5% | 34% | 0% | -15 | 7%
O=C(NCc1ccccc1Cl)C(=O)NCC(c1ccco1)S(=O)(=O)c1cccs1 (stereo not given) | x | 16µM* | u | x | x | x
Cc1cc(C)c2nc(NNC(=O)c3cc(=O)c4ccccc4o3)sc2c1 | 0% | u | 29µM* | -11% | -12 | -7%
Cc1nn2c(-c3ccco3)ccnc2c1-c1ccc(F)cc1 | x | -16% | -18% | x | x | x
CN(C)c1ccc(/C=C/c2c([N+](=O)[O-])c(=O)n(C)c(=O)n2C)cc1 | -4% | 1% | 2% | -1% | -1 | -3%
O=C(c1nc[nH]c1C(=O)N1CCN(c2ccccc2)CC1)N1CCN(c2ccccc2)CC1 | 4% | -8% | 13µM* | 1% | -7 | -22%
SMILES | ELG1 DNA repair | TDP1 cell noCPT | DT40 TDP1 CPT | HT1080 IDH1KD tx | IL1B secr inh | HT1080NT lethal
C[C@H](CO)N1C[C@H](C)[C@@H](CN(C)C(=O)CC2CC2)Oc2cc(Br)ccc2S1(=O)=O | x | 21µM* | u | 10% | 21 | 1%
CCOc1ccc(NC(=O)CN(C)C(=O)c2ccccc2CCc2ccccc2)cc1OCC | 7.3µM* | u | 21µM* | -1% | -14 | -3%
O=C(CNc1cccc([N+](=O)[O-])c1)N/N=C/c1ccc([N+](=O)[O-])o1 | u | 2.6µM* | 2.9µM* | u | -67* | u
O=C(CN(c1ccc(F)cc1)S(=O)(=O)c1ccc2c(c1)OCCO2)Nc1ccccc1 | 21µM* | -15% | -17% | -17% | -15 | -5%
Cc1cc2cc(C)c3nnc(SCC(=O)N4CCN(C(=O)c5ccco5)CC4)n3c2cc1C | x | 12µM* | u | u | -74* | -13%
CCOc1cccc2sc(N(Cc3cccnc3)C(=O)c3ccc(C#N)cc3)nc12 | x | 23µM* | 18µM* | x | x | x
COc1ccc(CN(C)CC(=O)NC2CCCc3ccccc32)cc1OC (stereo not given) | -9% | u | -5% | -17% | 39 | -18%
CC(=O)Nc1ccc(S(=O)(=O)CCC(=O)O)cc1 | u | -5% | -16% | 4%[9.24 µM] | 26 | -3%
c1csc(-c2nc3ccccc3[nH]2)c1 | u | -22% | -22% | 6% | -1 | 4%
Cc1ccc(C)n1-c1c(C(=O)NCC(C)c2ccccc2)sc2ncccc12 (stereo not given) | x | 18µM* | 21µM* | x | x | x
COc1cccc(C(=O)COC(=O)c2cc(-c3cccs3)nc3ccccc23)c1 | x | 16µM* | u | x | x | x
CC(=O)OC1CCC2(C)C(=CCC3C2CCC2(C)C3C[C@@H]3O[C@]32C(C)=O)C1 (stereo not given in full) | x | 3% | 13% | x | x | x
COc1ccc(S(=O)(=O)N2CCCCC2)cc1NC(=O)c1cccs1 | u | 4% | -21% | 10% | 11 | 14%
COc1ccc(C2=NS(=O)(=O)N(C)C(C(=O)NCc3ccco3)=C2)cc1OC | -1% | -27% | u | 5% | -15 | 17%
Cc1c(C)n(CCCN(C)C)c2ncnc(Nc3ccccc3)c12 | u | 23% | 14% | -8% | -27 | -10%
COc1ccccc1Nc1ncnc2c1c(C)c(C)n2CCCN(C)C | -5% | u | 18µM* | 6% | u | 3%
CCOC(=O)c1ccc(NC(=O)c2ccc3c(c2)C(=O)N(CC2CCCO2)C3=O)cc1 (stereo not given) | 1% | 18µM* | u | -1% | 23 | -5%
